Laboratory results as given in PubChem BioAssay (Tox21).
Inconclusive results are not listed. Active and inactive are the calls of the source. Unless noted, calls come from the whole dose curve; as a rule, active = well fitted curve in the direction sought with a large enough effect in the repeat runs; inconclusive = weak or mixed curves; inactive = no such curve, though single readings can be large; an effect the other way counts as inactive or inconclusive.

Tests used:
[1] = molecular target: Retinoic acid receptor RXR-alpha (Homo sapiens) (UniProt P19793); assay: qHTS assay to identify small molecule agonists of the RXR signaling pathway (AID 1159527; calls by dose curve; note: nearly all actives have a fitted effect of over 35% in size)
Method in brief: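 GeneBLAzer RXR-alpha-UAS-bla HEK 293T cells in medium with 2% charcoal-stripped FBS, pre-incubated 5 hr at 37 C, then exposed to compounds 16 hr. Beta-lactamase reporter read by FRET substrate, 2 hr room temperature, 460/530 nm emission.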

[2] = qHTS assay to identify small molecule agonists of the RXR signaling pathway - cell viability counter screen (AID 1159529); note: series mostly up to about 77 µM; nearly all actives have a fitted effect of over 50% in size
Method in brief: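 RXR-alpha-UAS-bla HEK 293T cells in medium with 2% charcoal-stripped FBS were preincubated 5 hr, then exposed to compounds for 16 hr at 37 C. Viability was read as CellTiter-Glo luminescence after 30 min at room temperature.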

[3] = qHTS assay to identify small molecule antagonists of the retinoic acid receptor (RAR) signaling pathway (AID 1159552; note: nearly all actives have a fitted effect of over 50% in size)
Method in brief: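 RARE-luc C3RL4 cells; cpds + 1 uM (final) retinol, 6 hr, 37 C/5% CO2; luciferase reagent, 30 min RT, luminescence readout. Inhibitors of retinol-driven signal scored.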

[4] = qHTS assay to identify small molecule antagonists of the estrogen related receptor (ERR) signaling pathway from Tox21 library - cell viability counter screen (AID 1224834); note: nearly all actives have a fitted effect of over 30% in size
Method in brief: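 ERR reporter cells, 2,000 per well, rested 6 h, then exposed to compound in DMSO for 17.5 hours at 37 C. Viability read as fluorescence after 30 min with CellTiter-Fluor.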

[5] = molecular target: Luciferin 4-monooxygenase (Photinus pyralis) (UniProt P08659); assay: qHTS assay to identify small molecule inhibitors of firefly luciferase (AID 1224835); note: nearly all actives have a fitted effect of over 25% in size; note: potency is the fitted concentration of half-maximal effect
Method in brief: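 Quantitative HTS format; KM concentrations of both substrates. Purified P. pyralis FLuc activity quantified from luminescence images.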

[6] = qHTS assay to identify small molecule agonists of the constitutive androstane receptor (CAR) signaling pathway - cell viability counter screen (AID 1224836); note: series mostly up to about 92 µM; nearly all actives have a fitted effect of over 45% in size
Method in brief: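 HepG2 cells stably carrying hCAR and a CYP2B6-2.2kb reporter were plated 4 h, then given compounds at 15 concentrations plus PK11195 (final 0.75 uM). After 23 h at 37 C, viability was read by CellTiter-Fluor fluorescence.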

[7] = qHTS assay to identify small molecule antagonists of the constitutive androstane receptor (CAR) signaling pathway - cell viability counter screen (AID 1224837); note: series mostly up to about 92 µM; nearly all actives have a fitted effect of over 45% in size
Method in brief: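 HepG2 cells stably carrying hCAR and CYP2B6-2.2kb reporter, stimulated with 50 nM CITCO and compounds at 15 concentrations for 23 h at 37 C. Viability measured by CellTiter-Fluor fluorescence.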

[8] = qHTS assay to identify small molecule antagonists of the estrogen related receptor signaling pathway with the pleiotropic PPARgamma coactivator (PGC) from Tox21 10K library - cell viability counter screen (AID 1224840; active = well fitted cell-killing curve with a large enough effect in the repeat runs, not every such curve was filed as active; note: nearly all actives have a fitted effect of over 40% in size)
Method in brief: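 PGC/ERR cells (2,000/well) plated 6 h, then compound-treated for 17.5 h at 37 C. Viability measured by CellTiter-Fluor fluorescence after 30 min at 37 C, multiplexed with the pathway assay.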

[9] = qHTS assay to identify small molecule antagonists of the estrogen related receptor signaling pathway with the pleiotropic PPARgamma coactivator (PGC) from Tox21 10K library (AID 1224841; call rule not given here; note: series mostly up to about 92 µM; actives are mostly falling curves and most rising ones were filed inactive; nearly all actives have a fitted effect of over 50% in size)
Method in brief: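 PGC/ERR cell line, 2,000 cells/well, pre-incubated 6 hours at 37 C, then exposed to compounds for 18 hours at 37 C; luciferase read with One-Glo luminescence after 30 min at room temperature.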

[10] = qHTS assay to identify small molecule agonists of the estrogen related receptor signaling pathway with the pleiotropic PPARgamma coactivator (PGC) from Tox21 10K library (AID 1224842); note: nearly all actives have a fitted effect of over 15% in size
Method in brief: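 PGC/ERR reporter cells (NTP line) were seeded 2,000 per well, rested 6 h at 37 C/5% CO2, then pin-dosed with compounds in DMSO for 18 h at 37 C; luciferase read by One-Glo luminescence after 30 min at room temperature.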

[11] = qHTS assay to identify small molecule antagonists of the retinoid acid receptor (RAR) signaling pathway - cell viability counter screen (AID 1159551); note: nearly all actives have a fitted effect of over 35% in size
Method in brief: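 C3RL4 RARE-luciferase cells, 1,000/well, incubated overnight, then dosed with compound plus 1 uM retinol (final). After 6 hr at 37 C, viability read by CellTiter-Glo ATP luminescence following 30 min at room temperature.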

[12] = molecular target: Nuclear receptor subfamily 1 group I member 3 (Homo sapiens) (UniProt Q14994); assay: qHTS assay to identify small molecule antagonists of the constitutive androstane receptor (CAR) signaling pathway (AID 1224838); note: nearly all actives have a fitted effect of over 40% in size
Method in brief: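 HepG2 cells stably carrying hCAR and a CYP2B6-2.2kb luciferase reporter, seeded 4 hrs before compound (15 concentrations). Stimulated with 50 nM CITCO for 24 hr at 37 C. ONE-Glo luminescence read after 30 min at room temperature.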

[13] = molecular target: Nuclear receptor subfamily 1 group I member 3 (Homo sapiens) (UniProt Q14994); assay: qHTS assay to identify small molecule agonists of the constitutive androstane receptor (CAR) signaling pathway (AID 1224839); note: nearly all actives have a fitted effect of over 15% in size; note: potency is the fitted concentration of half-maximal effect; for activation: series mostly up to about 92 µM
Method in brief: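 HepG2 cells stably expressing hCAR and a CYP2B6-2.2kb luciferase reporter were treated with compounds at 15 concentrations plus 0.75 uM PK11195 (final) for 24 h at 37 C; luminescence was read after ONE-Glo addition.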

[14] = qHTS assay to identify small molecule antagonists of the estrogen related receptor (ERR) signaling pathway - cell viability counter screen (AID 1224818); note: series mostly up to about 46 µM
Method in brief: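 ERR cells, 2,000 per well, compound added after 6 h and incubated 17.5 h at 37 C. Viability read by CellTiter-Fluor fluorescence after a further 30 min at 37 C.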

[15] = qHTS assay to identify small molecule antagonists of the estrogen related receptor signaling pathway with the pleiotropic PPARgamma coactivator (PGC) cell viability counter screen (AID 1224822; note: series mostly up to about 46 µM)
Method in brief: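 PGC/ERR cells rested 6 h, then compound-treated 17.5 h at 37 C. CellTiter-Fluor added for 30 min at 37 C, viability measured by fluorescence intensity.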
% is set by controls: 0 for no effect and ±100 for the full control effect.

Chain of Retinoic acid receptor RXR-alpha (Homo sapiens) (P19793 whole entry, looked up): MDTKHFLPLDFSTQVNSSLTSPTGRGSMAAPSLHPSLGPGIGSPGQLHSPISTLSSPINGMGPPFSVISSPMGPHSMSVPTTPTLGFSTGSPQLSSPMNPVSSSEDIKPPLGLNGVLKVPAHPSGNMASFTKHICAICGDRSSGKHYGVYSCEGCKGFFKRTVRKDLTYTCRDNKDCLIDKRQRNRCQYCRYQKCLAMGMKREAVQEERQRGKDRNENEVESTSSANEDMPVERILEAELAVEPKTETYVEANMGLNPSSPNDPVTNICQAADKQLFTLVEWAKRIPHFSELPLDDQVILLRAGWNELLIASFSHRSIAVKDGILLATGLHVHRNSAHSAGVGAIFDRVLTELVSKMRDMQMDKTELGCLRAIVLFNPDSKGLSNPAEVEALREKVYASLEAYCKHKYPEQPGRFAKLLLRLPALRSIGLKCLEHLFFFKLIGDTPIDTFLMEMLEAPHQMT
Chain of Nuclear receptor subfamily 1 group I member 3 (Homo sapiens) (Q14994 whole entry, looked up): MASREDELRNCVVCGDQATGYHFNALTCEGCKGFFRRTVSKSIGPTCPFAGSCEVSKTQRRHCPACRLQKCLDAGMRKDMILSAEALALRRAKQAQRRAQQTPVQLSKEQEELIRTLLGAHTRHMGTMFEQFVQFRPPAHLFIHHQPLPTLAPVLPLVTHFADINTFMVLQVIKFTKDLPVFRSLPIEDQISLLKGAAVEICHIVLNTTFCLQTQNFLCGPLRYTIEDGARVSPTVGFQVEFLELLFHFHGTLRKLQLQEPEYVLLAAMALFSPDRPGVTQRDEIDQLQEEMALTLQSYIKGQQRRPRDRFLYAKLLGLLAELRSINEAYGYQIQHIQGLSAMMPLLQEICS
Chain of Luciferin 4-monooxygenase (Photinus pyralis) (P08659 whole entry, looked up): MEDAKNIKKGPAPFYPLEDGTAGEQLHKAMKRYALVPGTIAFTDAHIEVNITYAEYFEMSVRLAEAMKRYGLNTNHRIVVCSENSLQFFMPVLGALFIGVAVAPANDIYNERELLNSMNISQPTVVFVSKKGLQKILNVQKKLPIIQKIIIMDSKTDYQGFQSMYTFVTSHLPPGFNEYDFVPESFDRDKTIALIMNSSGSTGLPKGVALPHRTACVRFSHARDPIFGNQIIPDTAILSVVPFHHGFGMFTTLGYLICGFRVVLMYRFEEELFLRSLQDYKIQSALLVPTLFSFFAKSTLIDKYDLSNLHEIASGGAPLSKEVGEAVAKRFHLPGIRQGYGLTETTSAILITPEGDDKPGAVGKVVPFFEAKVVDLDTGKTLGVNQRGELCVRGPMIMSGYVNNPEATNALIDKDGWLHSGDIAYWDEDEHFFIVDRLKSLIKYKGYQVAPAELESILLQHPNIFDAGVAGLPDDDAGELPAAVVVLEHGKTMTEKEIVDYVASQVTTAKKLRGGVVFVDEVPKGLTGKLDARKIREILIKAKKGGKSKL

CNc1ncnc2nc[nH]c12
inactive: Potency [1] | Potency [2] | Potency [3] | Potency [4] | Potency [5] | outcome [6] | outcome [7] | outcome [8] | Potency [9] | Potency [10]

COc1cc(O)cc(O)c1
inactive: Potency [1] | Potency [2] | outcome [11] | Potency [4] | Potency [5] | outcome [6] | Potency [12] | Potency [13] | outcome [8]

Nc1ccc2cc(S(=O)(=O)O)ccc2c1
inactive: Potency [1] | Potency [2] | outcome [11] | Potency [4] | outcome [6] | outcome [7] | Potency [12] | Potency [13] | outcome [8]

CC(=O)N[C@@H](CCC(N)=O)C(=O)O
inactive: Potency [1] | Potency [2] | outcome [11] | Potency [4] | Potency [5] | outcome [6] | Potency [13] | outcome [8]

NCCNC(=O)c1ccc(Cl)cn1
inactive: Potency [1] | Potency [2] | outcome [11] | Potency [4] | Potency [5] | outcome [6] | outcome [7] | outcome [8] | Potency [9] | Potency [10]

CC(C)CCCC(C)NCCC(C)C (stereo unspecified)
inactive: Potency [1] | Potency [2] | outcome [11] | Potency [4] | Potency [5] | outcome [6] | outcome [7] | outcome [8] | Potency [9] | Potency [10]

CC(=O)OC(C)(C)C
inactive: Potency [1] | Potency [2] | outcome [11] | Potency [4] | Potency [5] | outcome [6] | outcome [8] | Potency [9] | Potency [10]

CC(C=O)Cc1ccc(C(C)C)cc1 (stereo unspecified)
inactive: Potency [1] | Potency [2] | outcome [11] | Potency [4] | Potency [5] | outcome [6] | Potency [12] | Potency [13] | outcome [8]

CCC(C(=O)NC(N)=O)c1ccccc1 (stereo unspecified)
inactive: Potency [1] | Potency [2] | outcome [11] | Potency [4] | Potency [5] | outcome [6] | outcome [8] | Potency [9] | Potency [10]

CCn1c(=O)c2c(nc(/C=C/c3ccc(OC)c(OC)c3)n2C)n(CC)c1=O
inactive: Potency [1] | Potency [2] | outcome [11] | Potency [5] | outcome [6] | outcome [7] | Potency [12] | Potency [13] | outcome [8] | Potency [9] | Potency [10]

CC(=O)O[C@H](CC(=O)[O-])C[N+](C)(C)C
inactive: Potency [1] | Potency [2] | outcome [11] | Potency [4] | Potency [5] | outcome [6] | outcome [8] | Potency [9] | Potency [10]

CCn1cc(C(=O)O)c(=O)c2cc(F)c(N3CCN(C)CC3)cc21
inactive: activation [1] 8.93% [at 15.8 µM] | activity change, negative = cytotoxicity [2] 6.61% [at 15.8 µM] | activity change, negative = cytotoxicity [11] 1.65% [at 19 µM] | viability change, negative = cytotoxic [4] 3.25% [at 19 µM] | viability change, negative = cytotoxic [6] 2.39% [at 19 µM] | activity change, negative = cytotoxicity [7] 2.92% [at 19 µM] | viability change, negative = cytotoxic [8] 8.09% [at 19 µM]

CO
inactive: Potency [1] | Potency [2] | outcome [11] | Potency [4] | outcome [6] | outcome [7] | Potency [13] | outcome [8] | Potency [9] | Potency [10]

CSc1ccc(C=O)cc1
inactive: Potency [1] | Potency [2] | Potency [3] | Potency [4] | Potency [5] | outcome [6] | outcome [7] | outcome [8]

CCCCc1ccc(N)cc1
inactive: Potency [1] | Potency [2] | outcome [11] | Potency [4] | Potency [5] | outcome [6] | Potency [12] | Potency [13] | outcome [8]

[O-][N+](=Nc1ccccc1)c1ccccc1
active: Potency [5] 11.3 µM | Potency [13] 30.6 µM
inactive: Potency [1] | Potency [2] | outcome [11] | Potency [4] | outcome [6] | Potency [12] | outcome [8]

CCN(CC)C(=O)c1ccc(O)c(OC)c1
inactive: Potency [1] | Potency [2] | outcome [14] | outcome [15] | Potency [4] | Potency [5] | outcome [6] | outcome [7] | Potency [12] | Potency [13] | outcome [8]

O=C(O)CCNC(=O)c1ccc(N=Nc2ccc(O)c(C(=O)O)c2)cc1
inactive: Potency [1] | Potency [2] | outcome [11] | outcome [6] | outcome [7] | Potency [12] | Potency [13] | outcome [8]
active: Potency [5] 30.9 µM
